Measurements taken from the supplement of paper PMC6805474.

Each molecule was assayed on Schistosoma mansoni schistosomula (NMRI) (assay: phenotypic severity score (0-4); higher = more antischistosomal effect, active = 2 or more). Conditions: 24 h; 10 µM.
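Note: visual microscopic scoring of shape, motility and density changes versus 0.5% DMSO solvent controls, one point per descriptor, degeneracy or death scored 4, mean of duplicate wells.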

| Compound | phenotypic severity score |
| --- | --- |
| COc1cccc2c(C)nc(N=C(N)N)nc12 | 0 (inactive) |
| Nc1ncc(-c2cn[nH]c2)cc1-c1nc2cc(Cl)cnc2[nH]1 | 0 (inactive) |
| Nc1ncnc2c1ncn2C[C@@H](O)[C@@H](O)C(=O)O | 0 (inactive) |
| CN1CCC(c2cc(-c3ccncc3)c(-c3ccc(F)cc3)[nH]2)CC1 | 0 (inactive) |
| Cc1[nH]c2ccccc2c1C(c1cccs1)N1CCN(C)CC1 (configuration not stated) | 3 (active) |
| Cc1cccc(Cn2ccc(NC(=O)c3ccc4c(c3)OCO4)n2)c1 | 0 (inactive) |
| COc1ccc(N(CCc2cccc(C)n2)C(C)=O)cc1 | 1 (inactive) |
| CC[C@H](CO)NCCN[C@H](CC)CO | 0 (inactive) |
| O=C(NC1CCCCC1)N1CCN(Cc2ccc3c(c2)OCO3)CC1 | 0 (inactive) |
| Brc1c(-c2ccc3c(c2)OCO3)nc2ncccn12 | 0 (inactive) |
| CCCCS(=O)(=O)Nc1ccc2cnn(C)c2c1 | 0 (inactive) |
| Cc1cc(NC(=O)c2ccc(Oc3ccc(Cl)cc3O)o2)no1 | 0 (inactive) |
| CC(C)n1nc(-c2cc3c(Cl)cccc3[nH]2)c2c(N)ncnc21 | 4 (active) |
| CN1CCN(c2cc(-c3ccc(F)cc3)nc(-c3ccncc3)n2)CC1 | 0 (inactive) |
| COC(=O)c1c(NC(=O)c2c(F)c(F)c(F)c(F)c2F)sc2c1CCCCC2 | 2 (active) |
| Cc1nn(C(=O)Nc2cccc(C(F)(F)F)c2)c(C)c1Sc1ncccn1 | 0 (inactive) |
| c1ccc(Oc2ccc(-c3cc(N4CCNCC4)[nH]n3)cc2)cc1 | 2 (active) |
| Cn1c(=O)c2c(S(C)(=O)=O)snc2n(C)c1=O | 4 (active) |
| c1ccc(-c2nc(NC3CCCCC3)cc(C3CC3)n2)nc1 | 0 (inactive) |
| COc1cncc(-c2cncc(N3CCN(c4ccncc4)CC3)n2)c1 | 1 (inactive) |

Same assay, conditions: 48 h; 10 µM

| Compound | phenotypic severity score |
| --- | --- |
| Cc1cc(O)nc(-n2nc(C)cc2C)n1 | 0 (inactive) |
| N=C(N)c1ccc(OCCCCCOc2ccc(C(=N)N)cc2)cc1 | 0 (inactive) |
| O=C(Nc1ccc(N2CCNCC2)cc1)c1ccn2ncc(-c3cccc(Cl)c3)c2n1 | 4 (active) |
| Cc1ccc(S(=O)(=O)N2CCN(C(=O)c3cc(-c4ccccc4)[nH]n3)CC2)cc1 | 2 (active) |
| c1csc(-c2cnc3sc(NCC4CCOCC4)nn23)c1 | 0 (inactive) |
| Brc1cncc(-c2cc(NCCCn3ccnc3)nc(-c3ccccc3)n2)c1 | 4 (active) |
| O=C(NC1=NCCS1)c1sc2cc(F)ccc2c1Cl | 0 (inactive) |
| O=C(NCCc1c[nH]c2ccccc12)c1cc2ccccc2oc1=O | 0 (inactive) |
| CCc1ccc(S(=O)(=O)Nc2cc(CN3CCN(CCC(C)C)CC3)ccc2C)cc1 | 2 (active) |
| Clc1ccc(CN2CCN(C3=NCCN3)CC2)cc1Cl | 0 (inactive) |
| CC(c1cc(Cl)cc(Cl)c1)N(C)c1ncc2c(N)nc(N)nc2n1 (configuration not stated) | 0 (inactive) |
| Nc1ncc(-c2ccc(C(F)(F)F)nc2)cc1-c1ccc(C(F)(F)F)nc1 | 0 (inactive) |
| FC(F)(F)c1nnc2ccc(Cl)nn12 | 0 (inactive) |
| O=C(c1ccc(NCCO)cc1)C1C[C@H]1c1ccc(Cl)cc1 (some centres not stated) | 0 (inactive) |
| NCC(=O)N1CCn2c(nc(-c3ccccc3)c2Nc2ccc3c(c2)OCO3)C1 | 0 (inactive) |
| C[C@H]1COc2c(N3CCN(C)CC3)c(F)cc3c(=O)c(C(=O)O)cn1c23 | 0 (inactive) |
| COc1ccc(CCN2CCC(NCc3cccc(N(C)C)c3)CC2)cc1 | 0 (inactive) |
| COc1cccc2c(C)nc(N=C(N)N)nc12 | 0 (inactive) |
| Nc1ncc(-c2cn[nH]c2)cc1-c1nc2cc(Cl)cnc2[nH]1 | 0 (inactive) |

| Compound | phenotypic severity score |
| --- | --- |
| Nc1ncnc2c1ncn2C[C@@H](O)[C@@H](O)C(=O)O | 0 (inactive) |
| CN1CCC(c2cc(-c3ccncc3)c(-c3ccc(F)cc3)[nH]2)CC1 | 0 (inactive) |
| Cc1[nH]c2ccccc2c1C(c1cccs1)N1CCN(C)CC1 (configuration not stated) | 4 (active) |
| Cc1cccc(Cn2ccc(NC(=O)c3ccc4c(c3)OCO4)n2)c1 | 0 (inactive) |
| COc1ccc(N(CCc2cccc(C)n2)C(C)=O)cc1 | 1 (inactive) |
| CC[C@H](CO)NCCN[C@H](CC)CO | 0 (inactive) |
| O=C(NC1CCCCC1)N1CCN(Cc2ccc3c(c2)OCO3)CC1 | 0 (inactive) |
| Brc1c(-c2ccc3c(c2)OCO3)nc2ncccn12 | 0 (inactive) |
| CCCCS(=O)(=O)Nc1ccc2cnn(C)c2c1 | 0 (inactive) |
| Cc1cc(NC(=O)c2ccc(Oc3ccc(Cl)cc3O)o2)no1 | 0 (inactive) |
| CC(C)n1nc(-c2cc3c(Cl)cccc3[nH]2)c2c(N)ncnc21 | 4 (active) |
| CN1CCN(c2cc(-c3ccc(F)cc3)nc(-c3ccncc3)n2)CC1 | 0 (inactive) |
| COC(=O)c1c(NC(=O)c2c(F)c(F)c(F)c(F)c2F)sc2c1CCCCC2 | 4 (active) |
| Cc1nn(C(=O)Nc2cccc(C(F)(F)F)c2)c(C)c1Sc1ncccn1 | 0 (inactive) |
| c1ccc(Oc2ccc(-c3cc(N4CCNCC4)[nH]n3)cc2)cc1 | 2 (active) |
| Cn1c(=O)c2c(S(C)(=O)=O)snc2n(C)c1=O | 4 (active) |
| c1ccc(-c2nc(NC3CCCCC3)cc(C3CC3)n2)nc1 | 0 (inactive) |
| COc1cncc(-c2cncc(N3CCN(c4ccncc4)CC3)n2)c1 | 0 (inactive) |
